PubChem BioAssay (NCI)
The panel holds about 83,000 compounds, 20% with a hit somewhere; the sample as a whole holds those more often.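 Plates (96-well) were seeded with cells, treated with compound at one concentration, and incubated for 48 hours before percent growth was determined.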 Unmarked numbers belong to inactive results. The source made the active and inactive calls. How the source made its calls: active means growth percent below 10; inactive means the rest.

Tested on: SK-MEL-2 melanoma
Experiment: NCI-60 one-dose screen, 48 h (100 = growth as untreated, 0 = no growth, -100 = all killed)
Conditions: 10 µM unless noted

SMILES | growth
CCC(Br)(CC)C(=O)c1ccc(OCC(=O)O)c(Cl)c1Cl | 94.6%
C#C[C@]1(O)CC[C@H]2[C@@H]3CC=C4c5nc(Nc6ccccc6[N+](=O)[O-])sc5CC[C@]4(C)[C@H]3CC[C@@]21C | 56.7%
O=C(N/N=C\c1cc(Cl)ccc1O)N/N=C/c1cc(Cl)ccc1O | 70.6%
C=C(C)[C@@H]1CC[C@]2(C(=O)NCCNCCNC(=O)OC(C)(C)C)CC[C@]3(C)[C@H](CC[C@@H]4[C@@]5(C)CCC(=O)C(C)(C)[C@@H]5CC[C@]43C)[C@@H]12 | 41.7% [100 µM]
Cc1cc(C)c(O)c(CNCCCNCc2cc(C)cc(C)c2O)c1 | 88.5%
O=C(Nc1ccc(C(=O)/C=C/c2ccc(N3CCOCC3)cc2)cc1)Nc1ccc([N+](=O)[O-])cc1 | 97.6%
C[C@H]1[C@H](C)CC[C@]2(C(=O)N3CCN(C)CC3)CC[C@]3(C)C(=CC[C@@H]4[C@@]5(C)C/C(=C/c6ccco6)C(=O)C(C)(C)[C@@H]5CC[C@]43C)[C@H]12 | 42.1% [100 µM]
Nc1nc(Cl)c2ncn(Cc3cc4c(cc3I)OCO4)c2n1 | 57.1%
CC1(C)OC2[C@@H](CNC(=O)NC(=O)NC(=O)CI)O[C@@H](n3cnc4c(NC(=O)Nc5ccccc5)ncnc43)[C@H]2O1 (stereo not given in full) | 95.4%
Fc1cc2[nH]ncc2c2c3c(c(-c4cn[nH]c4C(F)(F)F)nc12)C1CCC3C1 (stereo not given) | -32.6% (active)
CC1Cc2c(Cl)ncnc2N(C)c2ccccc21 (stereo not given) | -28.2% (active)
C=C(C)[C@@H]1CC[C@]2(COCCCN)CC[C@]3(C)[C@H](CC[C@@H]4[C@@](C)(CCCNCCCN)[C@H](C(=C)C)CC[C@]43C)[C@@H]12 | -59.3% [100 µM] (active)
CCCCCCSc1ncnc2nc[nH]c12 | 105%
C[C@@H]1C[C@H]2C(=O)O[C@@H](C)[C@H](NC(=O)[C@H](Cc3cc(F)cc(F)c3)NC(=O)Nc3ccc(C4CC4)cc3F)C(=O)N3CCC[C@H]3C(=O)N3CCCC[C@H]3C(=O)N[C@@H](C)C(=O)N2C1 | 16.7%
O=[N+]([O-])c1ccc(O)c(-c2nc3ccccc3s2)c1 | 99%
COc1cc2c(cc1OC(C)=O)C(=O)CCCC2 | 99.3%
COc1ccc(CC(C#N)c2ccc(Cl)cc2)cc1 (stereo not given) | 80%
COc1ccc(N(c2nc(-c3ccc([N+](=O)[O-])cc3)cs2)C(C)C)cc1 | 92.1%
C=C(C)[C@@H]1CC[C@]2(C)[C@H](CC[C@@H]3[C@@H]([C@@](C)(O)CCC=C(C)C)CC[C@]32C)[C@@]1(C)CCC(=O)O | -41.6% [100 µM] (active)
CCOc1ccc(S(=O)(=O)Nc2ccc3c(c2)N(S(=O)(=O)CC)CCC3)cc1 | 111%
Cc1cnc(N)nc1OCCNC(=O)c1cccc(-c2ccc(S(=O)(=O)Nc3ccc4c(c3)N(C(=O)C3CC3)CCC4)cc2)c1 | 74.4%
Fc1cc2[nH]ncc2c2c3c(c(-c4cn[nH]c4)nc12)CCCC3 | -30.7% (active)

Tested on: EKVX NSCLC
Experiment: as above
Conditions: 10 µM unless noted

SMILES | growth
O=C1CN(Cc2ccc(C(=O)NO)cc2)C(=O)[C@@H](Cc2ccccc2)N1 | 98.9%
COc1ncc(-c2ccc3nccc(C#CCCCCC(=O)NO)c3c2)cc1NS(=O)(=O)c1ccc(F)cc1F | 4.18% (active)
CCCCCN(CCCCC)CCCCCCCCN1CCCc2ccccc21 | 76.7%
CC1Cc2c(Cl)ncnc2N(C)c2ccc(O)cc21 (stereo not given) | 51.3%
FC(F)(F)c1ccc2c(c1)Sc1ccccc1N2 | 91.6%
Cc1ccc2c(n1)C(=O)C(Cl)=C(Nc1ccc(N3CCN(C)CC3)cc1)C2=O | -81.8% (active)
CCOc1cc(/C=N\NC(=O)N/N=C/c2ccc(O)c(OCC)c2)ccc1O | 60.6%
C1=C[C@H]2O[C@@H]1c1ccc3[nH]ccc3c12 | 105%
CC1(C)CC[C@]2(C(=O)O)CC[C@]3(C)[C@H](CC[C@@H]4[C@@]5(C)CCC(=O)C(C)(C)[C@@H]5CC[C@]43C)[C@H]2[C@H]1OC(=O)C(F)(F)F | -69.6% [100 µM] (active)
[2H]C1([2H])CCN(C(=O)C2CC2)c2cc(NS(=O)(=O)c3ccc(-c4cccc(C(N)=O)c4)cc3)ccc21 | 72.7%
CCOC(=O)c1sc2nc(-c3cc(OC)c(OC)c(OC)c3)nc(N3CCOCC3)c2c1C | 39.5%
O=C(CCN1CCCCC1)c1ccc(Cl)cc1 | 101%
O=C1CC(C(F)(F)F)Cc2nc3ccc(Br)cc3cc21 (stereo not given) | 81%
NC(=O)c1cccc(-c2ccc(S(=O)(=O)Nc3ccc4c(c3)N(C(=O)C3CC3)CCC4)cc2)c1 | 67.1%
CCOC(=O)CCC[P+](c1ccccc1)(c1ccccc1)c1ccccc1 | 75.5%
CC1(C)CC[C@]2(C(=O)O)CC[C@]3(C)C(=CC[C@@H]4[C@@]5(C)C/C(=C/c6cccnc6)[C@H](O)C(C)(C)[C@@H]5CC[C@]43C)[C@@H]2C1 | 0.843% [100 µM] (active)
CCC(Br)(CC)C(=O)c1ccc(OCC(=O)O)c(Cl)c1Cl | 95.3%
C#C[C@]1(O)CC[C@H]2[C@@H]3CC=C4c5nc(Nc6ccccc6[N+](=O)[O-])sc5CC[C@]4(C)[C@H]3CC[C@@]21C | 67.4%
O=C(N/N=C\c1cc(Cl)ccc1O)N/N=C/c1cc(Cl)ccc1O | 69.4%

SMILES | growth
C=C(C)[C@@H]1CC[C@]2(C(=O)NCCNCCNC(=O)OC(C)(C)C)CC[C@]3(C)[C@H](CC[C@@H]4[C@@]5(C)CCC(=O)C(C)(C)[C@@H]5CC[C@]43C)[C@@H]12 | 53.5% [100 µM]
Cc1cc(C)c(O)c(CNCCCNCc2cc(C)cc(C)c2O)c1 | 75%
O=C(Nc1ccc(C(=O)/C=C/c2ccc(N3CCOCC3)cc2)cc1)Nc1ccc([N+](=O)[O-])cc1 | 112%
C[C@H]1[C@H](C)CC[C@]2(C(=O)N3CCN(C)CC3)CC[C@]3(C)C(=CC[C@@H]4[C@@]5(C)C/C(=C/c6ccco6)C(=O)C(C)(C)[C@@H]5CC[C@]43C)[C@H]12 | 42.3% [100 µM]
Nc1nc(Cl)c2ncn(Cc3cc4c(cc3I)OCO4)c2n1 | 95.8%
CC1(C)OC2[C@@H](CNC(=O)NC(=O)NC(=O)CI)O[C@@H](n3cnc4c(NC(=O)Nc5ccccc5)ncnc43)[C@H]2O1 (stereo not given in full) | 77.3%
Fc1cc2[nH]ncc2c2c3c(c(-c4cn[nH]c4C(F)(F)F)nc12)C1CCC3C1 (stereo not given) | 28.2%
CC1Cc2c(Cl)ncnc2N(C)c2ccccc21 (stereo not given) | 21.7%
C=C(C)[C@@H]1CC[C@]2(COCCCN)CC[C@]3(C)[C@H](CC[C@@H]4[C@@](C)(CCCNCCCN)[C@H](C(=C)C)CC[C@]43C)[C@@H]12 | -60.8% [100 µM] (active)
CCCCCCSc1ncnc2nc[nH]c12 | 83.6%
C[C@@H]1C[C@H]2C(=O)O[C@@H](C)[C@H](NC(=O)[C@H](Cc3cc(F)cc(F)c3)NC(=O)Nc3ccc(C4CC4)cc3F)C(=O)N3CCC[C@H]3C(=O)N3CCCC[C@H]3C(=O)N[C@@H](C)C(=O)N2C1 | 26.6%
O=[N+]([O-])c1ccc(O)c(-c2nc3ccccc3s2)c1 | 83.6%
COc1cc2c(cc1OC(C)=O)C(=O)CCCC2 | 104%
COc1ccc(CC(C#N)c2ccc(Cl)cc2)cc1 (stereo not given) | 90%
COc1ccc(N(c2nc(-c3ccc([N+](=O)[O-])cc3)cs2)C(C)C)cc1 | 65.8%
C=C(C)[C@@H]1CC[C@]2(C)[C@H](CC[C@@H]3[C@@H]([C@@](C)(O)CCC=C(C)C)CC[C@]32C)[C@@]1(C)CCC(=O)O | 8.69% [100 µM] (active)
CCOc1ccc(S(=O)(=O)Nc2ccc3c(c2)N(S(=O)(=O)CC)CCC3)cc1 | 96.1%
Cc1cnc(N)nc1OCCNC(=O)c1cccc(-c2ccc(S(=O)(=O)Nc3ccc4c(c3)N(C(=O)C3CC3)CCC4)cc2)c1 | 98.9%
Fc1cc2[nH]ncc2c2c3c(c(-c4cn[nH]c4)nc12)CCCC3 | 13.1%
